AmpC inh no detg: inhibitors of E. coli AmpC beta-lactamase without detergent. Potency, µM (doses to about 57.1 µM), for the others: at the highest dose activity change, negative = inhibition, actives largely listed as inhibitors. P00811. AmpC nitrocefin hydrolysis, absorbance 480 nm, 0.0001% Triton. AID 485341. actives 0.52% (n = 330,000);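 also: potency is read from the fitted curve at half-maximal effect; plate controls were no compound for no effect and no enzyme for full effect; nearly all actives have a fitted effect of over 20% in size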
Target sequence (P00811 whole entry, looked up): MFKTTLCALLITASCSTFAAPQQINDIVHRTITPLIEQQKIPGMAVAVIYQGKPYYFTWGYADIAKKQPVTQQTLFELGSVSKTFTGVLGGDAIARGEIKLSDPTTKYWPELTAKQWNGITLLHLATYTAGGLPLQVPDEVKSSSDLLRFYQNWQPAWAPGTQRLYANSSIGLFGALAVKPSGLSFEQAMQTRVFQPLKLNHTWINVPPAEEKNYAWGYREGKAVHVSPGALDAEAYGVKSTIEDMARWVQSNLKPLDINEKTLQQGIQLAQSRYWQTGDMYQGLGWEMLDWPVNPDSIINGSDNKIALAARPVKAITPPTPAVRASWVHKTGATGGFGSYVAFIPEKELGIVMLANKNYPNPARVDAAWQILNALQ
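AmpC (5.3 nM in the dispensed reagent) in 20 mM phosphate pH 7.0 with 0.01% (detergent screen) or 0.0001% Triton X-100 was preincubated with compounds for 15 min at room temperature. Nitrocefin was then added from an 800 uM solution, and hydrolysis was followed at 480 nm.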
AMA1 RON2 block: disrupts binding of P. falciparum AMA1 to RON2; actives 0.2% (n = 360,000); AlphaScreen AMA1-biotinylated RON2 peptide binding; Potency, µM (highest dose often 58.2 µM), inactives show at the top dose activity change, negative = inhibition, usual class: inhibitors;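 also: potency is read from the fitted curve at half-maximal effect; 0% = vehicle wells and -100% = peptide control; nearly all actives have a fitted effect of over 45% in size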
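AMA1 (3D7) with his tag at 25 nM final met compounds first, then biotinylated RON2 peptide at 25 nM; detection used donor plus acceptor beads, 10 µg/mL apiece, read by AlphaScreen after 30 min at room temperature.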
AmpC detergent: blocks E. coli AmpC beta-lactamase in detergent assay; AmpC hydrolysis of nitrocefin, absorbance 480 nm, 0.01% Triton; Potency, µM (highest dose often 114 µM), without a hit: at the highest dose activity change, negative = inhibition, hits mostly inhibitors; actives 0.041% (n = 370,000); AID 485294;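 also: potency is read from the fitted curve at half-maximal effect; 0% = no-compound wells and -100% = no-enzyme wells; nearly all actives have a fitted effect of over 25% in size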
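AmpC (5.3 nM in the dispensed reagent) in 20 mM phosphate pH 7.0 with 0.01% (detergent screen) or 0.0001% Triton X-100 was preincubated with compounds for 15 min at room temperature. Nitrocefin was then added from an 800 uM solution, and hydrolysis was followed at 480 nm.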
CHX counter: counter-screen for Shiga toxin inhibitors: cycloheximide protein synthesis inhibition; AID 2314; max response, %; actives 12% (n = 300,000); cell reporter, cycloheximide protein synthesis inhibition counterscreen; in the data active = max response mostly above about 13%, no sharp cut-off; inactive = mostly below about 14%; also: read at 38.3 µM for the half of the compounds with a filed dose; 0% is about no effect
SARS PLP yeast: SARS-CoV PLP inhibition in yeast; S. cerevisiae expressing SARS-CoV PLpro, growth rescue; Potency, µM (highest dose often 32.9 µM), without a hit: at the top dose activity, positive = growth rescue, most hits filed as activators; actives 0.19% (n = 330,000); AID 485353; calls by dose curve; also: potency is read from the fitted curve at half-maximal effect; 0% is about no effect; nearly all actives have a fitted effect of over 55% in size
Shiga inhibitor: Shiga toxin inhibition; Vero cells, Shiga toxin protein synthesis inhibition reporter; actives 9.2% (n = 290,000); inhibition, % at 38.7 µM; in the data active = inhibition mostly above about 28%, no sharp cut-off; inactive = mostly below about 43%; also: 0% is about no effect
Starred values were filed as active, the others as inactive; ? = inconclusive; · = not tested or not shown; ! = a repeat was not active; [ ] = dose if it differs, or a comment. This excerpt belongs to a sample that is enriched for hits. Unless noted, calls follow the shape of the dose curve; as a rule, active = well fitted curve in the direction sought with a large enough effect; inconclusive = small, poorly fitted or top-dose-only effect, or another doubt; inactive = no such curve, though single readings can be large; an effect the other way counts as inactive or inconclusive.

SMILES	AmpC inh no detg	AMA1 RON2 block	AmpC detergent	CHX counter	SARS PLP yeast	Shiga inhibitor
CCOc1cc(C=C(C(=O)OC)C(=O)OC)ccc1OCc1ccc([N+](=O)[O-])cc1	?	16%	-1%	-5	0%	-16
CCc1ccc(NC(=S)N2CCCC(C(F)(F)F)C2)cc1 (stereo not given)	-39%	0%	2%	16*	19%	40
C=C(C)C1CC=C(C)/C(=N/NC(=S)Nc2ccccc2)C1 (stereo not given)	-53%	24%[2.32 µM]	-7%	21*	10µM*	27
COc1ccc(CCNC(=O)Cn2nnc(-c3ccc(Cl)cc3)n2)cc1OC	·	·	-6%	·	·	·
O=C(OCC(=O)N1CCc2ccccc2C1)c1cc(=O)[nH]c2ccccc12	-3%	-2%	-7%	33*	-2%	59*
O=C(Nc1ccc2c(c1)CCC2)C1COc2ccccc2O1 (stereo not given)	-18%	0%	-6%	58*	-29%	40*
O=C(CC(=O)c1ccccc1)c1ccccc1	·	36%	·	·	·	·
COc1cc(/C=C2/C(=O)NC(=O)N(c3ccc(C)cc3)C2=O)cc(OC)c1OC	-46%	4%	-6%	27*	2%	67*
COc1ccccc1C(=O)NNC(=O)c1ccccc1Br	-12%	37%	-24%	13*	2%	·
CC(=O)NC(CCS(C)(=O)=O)C(=O)Nc1cccc2ccccc12 (stereo not given)	4.5µM*	-3%	?	-1	-5%	6
Cc1ccc(/C=N/Nc2ccc(F)cc2)s1	-48%	-9%	1%	23*	8%	68*
Cc1[nH]c2ccccc2c1C(=O)COC(=O)C1CC(=O)N(Cc2ccccc2)C1 (stereo not given)	135%	1%	1%	7	2%	14
Cc1noc(NS(=O)(=O)c2ccc(N/C=C\C(=O)c3ccc4c(c3)OCO4)cc2)c1C	-44%	-3%	0%	37*	-33%	72*
COc1ccc(NC(=O)c2c(NC(=O)c3cccc(C)c3)sc3c2CCC3)cc1	·	·	8%	·	·	·
Cc1cccc(NC(=O)c2ccccc2OCC(=O)c2ccc(F)cc2)c1	-21%	1%	-9%	-5	2%	-21
CC(=O)Nc1cccc(OC(=O)c2ccoc2C)c1	-10%	-3%	-7%	9.7*	0%	13
COc1ccc(NC(=O)Nc2cc(C)cc(C)c2)cn1	-41%	8%	1%	15	0%	39
Nc1c(C(=O)Nc2ccc(Cl)cc2)oc2ccccc12	-32%	-5%	2%	55*	-9%	175*
Cc1cc(-c2nnc(CCC(=O)NCc3cccc(C(F)(F)F)c3)o2)no1	12%	27%	2%	21*	1%	29
Cc1c(O)c2ccccc2n(-c2ccccc2)c1=O	·	18%	·	·	·	·
O=C(Nc1ccccc1Cl)c1cnccn1	-8%	25%	-7%	11	-1%	41
CCOc1ccccc1NC(=O)Nc1ccc(Cl)cc1	-5%	24%	?	76*	-16%	41*
CC(C)(C)c1ccc(/C=C/C(=O)N2CCN(c3ncccn3)CC2)cc1	-6%	1%[2.32 µM]	-11%	0	-1%	-5
CN(C)C(=S)NCc1ccccc1	-1%	17%	0%	0	-3%	4
O=C1C=C(OCCF)CC(c2cccc(Cl)c2)O1 (stereo not given)	·	-7%	·	·	·	·
SMILES	AmpC inh no detg	AMA1 RON2 block	AmpC detergent	CHX counter	SARS PLP yeast	Shiga inhibitor
Cc1c(C(=O)Nc2nccs2)oc2ccccc12	·	56%	·	·	·	·
Cc1cccc(OCC(=O)Nc2ccncc2)c1C	-11%	10%	-6%	12*	-10%	3
Cn1nnc2cc(C(=O)Nc3cccnc3)ccc21	-16%	18%	-12%	6	1%	7
COCCN1Cc2cccc(C(=O)Nc3ccc4c(c3)OCCO4)c2C1=O	-8%	3%	-4%	31*	8%	65*
O=C(NCCCN1CCOCC1)c1sc2ccccc2c1Cl	6%	-16%	-5%	39*	0%	47*
Cc1ccc(NC(=O)COC(=O)Cc2c[nH]c3ccccc23)cc1	·	-1%	·	·	·	·
COc1ccc2c(c1)CCC/C2=N/OC(=O)c1ccccc1OC	5%	35%	5%	29*	-15%	41
COC(=O)C(=O)/C=C(\O)c1ccc(C)cc1	-49%	-4%	2%	10	7%	-1
Cc1ccc(OCC(=O)N2CCc3ccccc3C2)c(Br)c1	12%	0%	1%	42*	-5%	60*
CCOc1cc(/C=C\c2[nH]c(=O)[nH]c(=O)c2[N+](=O)[O-])ccc1OC(C)CC (stereo not given)	-9%	-9%	-3%	4	11%	-5
CN(C)c1ccc(NC(=O)c2sc(SCC(=O)Nc3nccs3)nc2N)cc1	-30%	-16%	?	33*	-3%	109*
CN(CC(=O)Nc1nc2ccccc2s1)S(=O)(=O)c1ccccc1	-17%	1%	?	29*	0%	61*
COc1ccccc1C=NN=C(N)C(N)=NN=Cc1ccccc1OC	·	16%	·	·	·	·
Cc1ccc(C(=O)Nc2c(-c3cccs3)nc3cc(C)ccn23)cc1	?	-2%	-3%	13	4%	16
CN(C(=O)COC(=O)c1ccc2c(c1)OCO2)C1CCCCC1	-14%	31%	·	·	-15%	·
CCN(CCn1cccn1)C(=O)c1ccc(OC2CCN(C(=O)CCOC)CC2)cc1	·	-17%	·	·	·	·
O=C(CCSCc1ccccc1Cl)N1CCN(c2ccccn2)CC1	31%	-7%	-13%	41*	-2%	44*
COc1ccccc1C(=O)Nc1nc(-c2cccs2)c(NC(C)=O)s1	-22%	-9%	1%	30*	11%	57*
COc1ccccc1CCc1nnc(CCC(=O)N(C)Cc2cccc3ncccc23)o1	68%	-1%	2%	12	-1%	27
CCCCn1c(NC(=O)c2ccccc2)nc2ccccc21	-22%	63%	?	6	5%	4
Cc1ccnc(NC(=O)COc2ccc3oc4c(c3c2)CCCC4)c1	-18%	-3%	2%	43*	3%	66*
Cc1ccc(C)c(NC2=CC(=O)CC(C)(C)C2)c1C#N	5%	12%	?	5	4%	-12
CC1(Cc2cccc(C(F)(F)F)c2)C(=O)Nc2c(Cl)cccc21 (stereo not given)	·	-1%	·	·	·	·
Cn1cc([N+](=O)[O-])c(C(=O)Nc2ccc3c(C(F)(F)F)cc(=O)oc3c2)n1	2%	-16%	?	15*	?	12
Cc1cccc2cc3c(N)c(C(=O)Nc4ccc(N5CCOCC5)cc4)sc3nc12	-9%	-3%	2%	1	-9%	6

Source: PubChem BioAssay
